# Assay outcomes deposited in PubChem BioAssay by National Center for Advancing Translational Sciences (NCATS).
# PLK1 PBD block: inhibitors of human PLK1 polo-box domain binding | Plk1 PBD binding of FITC phosphopeptide, fluorescence polarization | 360,000 tested, 2.8% active | Potency, µM, hits mostly inhibitors | AID 720504 | P53350; further: series mostly up to about 57 µM; nearly all actives have a fitted effect of over 65% in size
# Target sequence (P53350 whole entry, looked up, the tested form may be a part): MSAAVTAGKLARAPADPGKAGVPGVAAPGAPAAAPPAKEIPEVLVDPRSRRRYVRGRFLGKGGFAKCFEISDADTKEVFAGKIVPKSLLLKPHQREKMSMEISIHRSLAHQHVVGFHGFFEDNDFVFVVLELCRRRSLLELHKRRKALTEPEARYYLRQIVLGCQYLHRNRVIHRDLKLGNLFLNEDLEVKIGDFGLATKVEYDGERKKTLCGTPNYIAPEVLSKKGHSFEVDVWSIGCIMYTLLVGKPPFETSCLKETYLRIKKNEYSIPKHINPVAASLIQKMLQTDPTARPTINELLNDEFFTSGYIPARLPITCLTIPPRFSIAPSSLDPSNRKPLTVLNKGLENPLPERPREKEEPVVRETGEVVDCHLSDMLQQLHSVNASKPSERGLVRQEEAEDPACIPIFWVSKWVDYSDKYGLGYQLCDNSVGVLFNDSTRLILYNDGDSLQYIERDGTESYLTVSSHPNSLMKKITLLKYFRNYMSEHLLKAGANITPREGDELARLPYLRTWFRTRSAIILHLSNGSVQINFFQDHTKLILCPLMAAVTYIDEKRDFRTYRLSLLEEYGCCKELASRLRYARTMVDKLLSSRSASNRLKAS
# G9a block: blocks human histone lysine methyltransferase G9a. Q96KQ7. G9a H3K9 monomethylation, AlphaScreen, 2 h. Potency, µM (titrated, usually from 102 µM), hits mostly inhibitors. 350,000 tested, 8.8% active. AID 504332; further: nearly all actives have a fitted effect of over 75% in size
#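 Readings reflect AlphaScreen signal from monomethyl-H3K9 antibody detection. HMT at 20 nM; substrate b-H3K9 500 nM; cofactor SAM 20 uM; 2 h RT reaction; compounds tested as titrations in qHTS with 15 min preincubation.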
# VDR inhibitor: vitamin D3 receptor (human) inhibition. 400,000 tested, 0.93% active. Potency, µM, actives largely listed as inhibitors. P11473. VDR-SRC2-3 peptide fluorescence polarization, 2 h. AID 504847
#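 Measured by FP: displacement of SRC2-3 coactivator peptide from VDR by library compounds, following a two-hour ambient incubation.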
# CCT chaperon mod: changes cytosolic chaperonin activity; 360,000 tested, 0.3% active; activity change, % (concentration not given with the values), hits read low; purified chaperonin ATPase assay, HTRF ADP detection, 30 min; in the data active means activity change below about -30%
#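 ATPase activity: ADP formed was measured by HTRF Transcreener (665/615 nm ratio) after 30 min at 37 deg C with 10 uM ATP. Compounds screened at one 76 uM concentration against 40 or 20 nM TRiC in Tris pH 7.4/KCl/MgCl2/DTT buffer.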
# Mm-Cpn inhibitor: blocks the Methanococcus maripaludis chaperonin Mm-Cpn | Potency, µM (highest dose often 76.9 µM), usual class: inhibitors | 330,000 tested, 0.031% active | purified Mm-Cpn ATPase, ADP Transcreener TR-FRET; further: nearly all actives have a fitted effect of over 80% in size
#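 Purified archaeal Mm-CPN (25nM final) preincubated 10 min at 37degC with compound, then 10uM ATP for 30 min at 37degC; ADP measured by HTRF Transcreener TR-FRET; buffer 30 mM TRIS pH 7.4, 100mM KCl, 5mM MgCl2, 1mM DTT.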
# Sfp PPTase inh: Sfp phosphopantetheinyl transferase inhibition. Potency, µM, hits mostly inhibitors. AID 1490. Biochemical Sfp PPTase activity, qHTS. 310,000 tested, 3.5% active;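 further: the enzyme is Sfp with the accession as filed and its product quenches rhodamine fluorescence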
#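 Step 1, compound plus 15 nM Sfp-PPTase, 15 min, room temperature. Step 2, add rhodamine-CoA (5 uM) and BHQ-2-YbbR (12.5 uM). Step 3, read 525/598 nm fluorescence at 0 and 30 min.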
# Numbers stand for hits; - = inactive; ? = inconclusive; . = no result given; [ ] = dose if it differs, or a comment. Shown are actives, neighbours in structure and some others; about 10% of the full set was active somewhere. Unless noted, the call rests on the fitted dose curve; in most records, active means well fitted curve in the direction sought with a large enough effect; inconclusive means small, poorly fitted or top-dose-only effect, or another doubt; inactive means no such curve, though single readings can be large; an effect the other way counts as inactive or inconclusive.
SMILES,PLK1 PBD block,G9a block,VDR inhibitor,CCT chaperon mod,Mm-Cpn inhibitor,Sfp PPTase inh
CC(=O)C1=C(O)C(=O)N(c2ccc(S(=O)(=O)Nc3nccs3)cc2)C1c1ccc([N+](=O)[O-])cc1 (stereo not drawn),-,79.4µM,-,-,?,-
COc1cc(NS(=O)(=O)c2ccc(NC(=O)c3ccc(Cl)cc3Cl)cc2)ncn1,-,-,-,-,-,-
O=C(O)COc1ccccc1/C=C1\C(=O)Nc2ccc(Br)cc21,-,-,?,-,-,-
COc1ccc(C(=O)CN2C(=O)c3ccccc3S2(=O)=O)cc1Br,-,50.1µM,-,-,?,-
CN(NS(=O)(=O)c1ccc([N+](=O)[O-])cc1)c1ccccc1,3µM,.,.,-,.,.
COc1ccc(C)cc1NC(=O)C(c1ccccc1)N1CCN(CC(=O)N2CCCC2)CC1 (stereo not drawn),-,?,-,-,-,.
CCN1CC(CN(C)Cc2nc(-c3ccco3)oc2C)CC1=O (stereo not drawn),-,79.4µM,-,-,-,-
O=C(Cc1ccc(NC(=O)N2CCCCc3ccccc32)cc1)Nc1ccccc1Br,.,-,-,.,.,.
Cc1ccc(-c2cc(-c3coc4ccc(Cl)cc4c3=O)c3c(n2)-c2ccccc2OC3)cc1,.,-,-,.,.,.
COc1ccc(C2C(C(C)=O)=C(O)C(=O)N2Cc2ccccc2)c(OC)c1 (stereo not drawn),-,50.1µM,-,-,-,-
CCOc1ccc(NC(=O)COC(=O)c2cc(=O)c3ccccc3o2)cc1,-,20µM,-,-,-,.
O=C(Cc1nc2ccccc2[nH]1)N/N=C/c1ccccc1,27µM,-,?,-,-,-
C/C(CCN1CCc2nc(-c3ccccc3)c(-c3ccccc3)cc2C1)=N\O[C@@H](C)c1cn([C@H](CO)Cc2ccccc2)nn1,.,45µM,.,.,-,-
Cc1cccc(N2CCN(C(=O)C3CCN(Cc4nc(-c5ccc(Cl)cc5)oc4C)CC3)CC2)c1C,.,-,-,.,.,.
CCOC(=O)N1CCc2c(sc3c2c(=O)n(CCc2ccccc2)c(=O)n3Cc2ccc(F)cc2)C1,.,?,-,.,.,.
CCOc1cc(CN2CCSCC2)ccc1O,-,?,-,-,-,-
Cc1ccc(Cl)c(OCCCCN(C)Cc2ccccc2)c1,-,10µM,-,-,-,-
CCOc1ccccc1NC(=O)c1nc2nc(C)cc(C(F)F)n2n1,.,-,-,.,.,.
CC(C)OC(=O)CC1C(=O)NCCN1C(=S)NC(=O)c1cccs1 (stereo not drawn),-,45µM,-,-,-,56µM
CC(=O)c1ccc(N2CCN(C(=O)Nc3ccc(Cl)cc3)CC2)cc1,-,-,-,-,-,-
COc1cc(/C=N/NC(N)=O)ccc1OCC(=O)N1C(C)CCCC1C (stereo not drawn),-,-,-,-,-,-
CC(CNC(=O)c1ccc2nc(Cc3ccccc3)oc2c1)c1ccccc1 (stereo not drawn),.,-,-,.,.,.
Cc1nnc(SCc2cc(=O)c3ccccc3[nH]2)s1,.,-,-,.,.,.
COc1ccc(NC(=O)Cn2cnc3c(nc4n3CCCCC4)c2=O)cc1Cl,.,-,-,.,.,.
CC(=O)N1[C@H](C)C=C[C@]1(Cc1ccccc1)C(=O)NCc1ccc(C)o1,.,.,.,.,.,22.4µM
SMILES,PLK1 PBD block,G9a block,VDR inhibitor,CCT chaperon mod,Mm-Cpn inhibitor,Sfp PPTase inh
CC1=NN(c2nc(-c3ccc(C)cc3)cs2)C(=O)C1N=Nc1ccccc1O (stereo not drawn),-,.,-,-,-,?
Cc1ccc(C(=O)Nc2nnc(S(=O)(=O)N3CCc4ccccc43)s2)cc1,.,-,-,.,.,.
CCOc1ccccc1NC(=O)c1c(NC(=O)COc2ccccc2)sc2c1CCCC2,.,-,-,.,.,.
CCOc1ccc(S(=O)(=O)N(CC(=O)NCCSCc2ccccc2)c2ccccc2)cc1,.,-,-,.,.,.
Oc1ccc(C2=Nn3c(nnc3-c3ccco3)SC2)cc1O,?,13µM,-,-,-,?
COc1ccc(-c2ncc3ccccn23)cc1OC,-,14.1µM,-,-,-,?
CNc1ncnc2c1ncn2[C@@H]1O[C@H](COP(=O)(O)O)[C@@H](O)[C@H]1O,.,-,-,.,.,-
NC(=S)N/N=C/c1ccc(C(F)(F)F)cc1,-,-,-,-,-,-
CC[C@@H](C)[C@@H](C(=O)Nc1ccc(C)cc1)N1Cc2ccccc2C1=O,.,-,-,.,.,.
CC1CCN(c2nn3c(=O)c(C(=O)NCCc4ccc(Cl)cc4)cnc3s2)CC1,.,-,-,.,.,.
O=C(NCCc1ccccc1)c1ccc(CSc2nc3cccnc3n2Cc2ccccc2F)cc1,.,2µM,-,.,.,.
CCCCC1=CC2=C(c3ccco3)C(=O)C(C)(OC(=O)c3ccc(OC)cc3)C(=O)C2=CN1Cc1ccco1 (stereo not drawn),?,-,?,-,-,44.7µM
CC(C)CN1CC[C@@]2(CCCN(C(=O)c3csnn3)C2)C1,.,?,-,.,.,-
Cn1c(=O)n(C)c2cc3[nH]cnc3cc21,-,-,-,-,-,-
COc1ccc(C2NCCc3c2[nH]c2ccccc32)cc1CN1CCc2cc(OC)c(OC)cc2C1C (stereo not drawn),-,44.7µM,-,-,-,-
CCc1ccc2[nH]c(=O)c(CN(CC3CCCO3)C(=S)NCc3ccco3)cc2c1 (stereo not drawn),-,.,?,-,-,3.5µM
COc1ccc(CCNC(=O)CC2Nc3ccccc3NC2=O)cc1 (stereo not drawn),-,-,-,-,-,-
CN1CCN(CCCNC(=O)Cn2c(-c3cccs3)cc3cc(Cl)ccc32)CC1,.,?,-,.,.,.
COc1ccc(Nc2c3c(nc4ccc(NC(=O)/C=C/c5cccc(OC)c5OC)cc24)CCCC3)cc1OC,.,11.2µM,-,.,.,.
O=C(c1ccc(C(F)(F)F)cc1)N1CCC(=O)N(C(COCc2ccccc2)Cc2ccccc2)CC1 (stereo not drawn),-,56.2µM,-,-,-,-
Cc1c(NC(=S)N/N=C/c2ccc(N(C)C)cc2)c(=O)n(-c2ccccc2)n1C,-,-,-,-,-,-
CCc1ccccc1NC(=S)NN,.,?,.,.,-,-
Cc1ccc(C)c(N2CCN(C(c3ccncc3)c3nnnn3Cc3ccccc3)CC2)c1 (stereo not drawn),-,3.2µM,-,-,-,-
CCN(C(=O)CN1C(=O)CN(C)C1=O)c1cccc2ccccc12,-,.,-,-,-,.
Cc1ccc(C2CC2C(=O)NNC(=S)Nc2cccc(Cl)c2)cc1 (stereo not drawn),?,?,-,-,-,-
COc1ccc(N2CCN(C3CCCN(S(=O)(=O)c4ccc(C)cc4C)C3)CC2)cc1 (stereo not drawn),-,35.5µM,-,-,-,-
c1ccc(C(c2nnnn2C2CCCCC2)N2CCc3ccccc3C2)nc1 (stereo not drawn),-,7.94µM,-,-,-,79.4µM
COc1ccc(C(=O)Oc2ccc3c(-c4ccc(OC)cc4)cc(=O)oc3c2)cc1,.,.,-,.,.,-
CN1CCN(c2ccccc2NC(=O)c2ccc(N3CCCC3)c([N+](=O)[O-])c2)CC1,-,50µM,-,-,-,-
O=C(c1cc(N2C(=O)C3C4CCC(C4)C3C2=O)ccc1Cl)N1CCN(c2ccc(F)cc2)CC1 (stereo not drawn),-,?,-,-,-,-
